Common to all, as to test: yeast three-hybrid, YBZ-1, SC-Leu-His + 0.5 mM 3-AT, 4 days
What all share (conditions): tags: N-Gal4 AD-HA kept; label: inside an RPR1-promoter hybrid RNA with tandem MS2 sites; ssRNA

Experiment [1] deals with PUM1 PUF domain R4-GPG (Homo sapiens, UniProt Q14671 828-1176, N971G;H972P;Q975G). The gist of the method:
(§1)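 The interaction score is the logarithmic change in variant frequency from input to selection. It uses log2, with a pseudocount of 1 for absent variants, and frequencies came from PCR-amplified, Illumina-sequenced repeat regions. The libraries were Pumilio-1 PUF domains randomized at the three base-contacting residues per repeat, co-expressed with matching RNA elements in strain YBZ-1 (LexA–MS2 coat fusion, HIS3 reporter). Plating lasted four days on SC-Leu (input) or SC-Leu-His + 0.5 mM 3-AT (selection).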

Experiment [2] deals with PUM1 PUF domain R5-RNT (Homo sapiens, UniProt Q14671 828-1176, C1007R;R1008N;Q1011T). The gist of the method:
as §1

Experiment [3] concerns the target PUM1 PUF domain R5-KFK (Homo sapiens, UniProt Q14671 828-1176, C1007K;R1008F;Q1011K). The gist of the method:
as §1

Experiment [4] concerns the target PUM1 PUF domain R5-DFY (Homo sapiens, UniProt Q14671 828-1176, C1007D;R1008F;Q1011Y). Summed up: as §1
The target of experiment [5] is T1, PUM1 PUF domain R6-TFG (Homo sapiens, UniProt Q14671 828-1176, N1043T;Y1044F;Q1047G).
T1 sequence: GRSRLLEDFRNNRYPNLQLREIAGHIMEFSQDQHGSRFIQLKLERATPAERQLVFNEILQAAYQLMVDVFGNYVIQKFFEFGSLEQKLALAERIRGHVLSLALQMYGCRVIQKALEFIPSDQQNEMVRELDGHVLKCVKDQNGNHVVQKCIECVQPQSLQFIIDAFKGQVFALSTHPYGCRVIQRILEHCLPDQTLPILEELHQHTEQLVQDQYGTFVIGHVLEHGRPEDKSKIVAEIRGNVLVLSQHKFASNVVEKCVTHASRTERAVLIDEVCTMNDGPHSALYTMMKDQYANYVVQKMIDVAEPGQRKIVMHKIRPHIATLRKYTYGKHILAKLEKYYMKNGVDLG
The gist of the method: as §1

The target in experiment [6] is PUM1 PUF domain R8-RRQ (Homo sapiens, UniProt Q14671 828-1176, N1122R;Y1123R). Summed up: as §1
The target in experiment [7] is PUM1 PUF domain R8-KRG (Homo sapiens, UniProt Q14671 828-1176, N1122K;Y1123R;Q1126G). The gist of the method: as §1
Experiment [8] has as its target PUM1 PUF domain R3-GRY (Homo sapiens, UniProt Q14671 828-1176, C935G;Q939Y). The gist of the method:
as §1

For experiment [9], the target named is PUM1 PUF domain R1-RAT (Homo sapiens, UniProt Q14671 828-1176, S863R;R864A;Q867T). Summed up:
as §1

In experiment [10] the target is PUM1 PUF domain R1-NLR (Homo sapiens, UniProt Q14671 828-1176, S863N;R864L;Q867R). Summed up: as §1

Among the data in paper PMC8384837, “Expanding the binding specificity for RNA recognition by a PUF domain” are binding signal values, retold here.

Take “GGCUAGAACUAGUGGAUCCCCCGGCGCCCGGCGGCUCGAGCCCGGGUAAGUGUAUAUAGUCUGCAUGCCGCCGGGCGCCAUGCCUGCAGGUCGACUCUAGAAAACAUG”: the binding signal in experiment [1] was 2.98 log2 enrichment (interaction score).
As to “GGCUAGAACUAGUGGAUCCCCCGGCGCCCGGCGGCUCGAGCCCGGGUAAGUGUCAAUAGUCUGCAUGCCGCCGGGCGCCAUGCCUGCAGGUCGACUCUAGAAAACAUG”, the binding signal in experiment [2] was 2.85 log2 enrichment (interaction score).
For the sequence “GGCUAGAACUAGUGGAUCCCCCGGCGCCCGGCGGCUCGAGCCCGGGUAAGUGUUAAUAGUCUGCAUGCCGCCGGGCGCCAUGCCUGCAGGUCGACUCUAGAAAACAUG”, the binding signal in [3] was 5.11 log2 enrichment (interaction score); in experiment [4] it was 4.07 log2 enrichment (interaction score); in experiment [2], 3.11 log2 enrichment (interaction score).
Regarding “GGCUAGAACUAGUGGAUCCCCCGGCGCCCGGCGGCUCGAGCCCGGGUAAGUGUAAAUAGUCUGCAUGCCGCCGGGCGCCAUGCCUGCAGGUCGACUCUAGAAAACAUG”, the binding signal is 5.01 log2 enrichment (interaction score) in [5]; 1.1 log2 enrichment (interaction score) in [6]; 5.02 log2 enrichment (interaction score) in [1]; 2.71 log2 enrichment (interaction score) in [4]; 2.05 log2 enrichment (interaction score) in [2]; 1.8 log2 enrichment (interaction score) in experiment [7]. Further, the binding signal in experiment [8] is 4.27 log2 enrichment (interaction score).
In the case of “GGCUAGAACUAGUGGAUCCCCCGGCGCCCGGCGGCUCGAGCCCGGGUAAGUGUAAAUGGUCUGCAUGCCGCCGGGCGCCAUGCCUGCAGGUCGACUCUAGAAAACAUG”, in [9], the binding signal is 2.45 log2 enrichment (interaction score).
For “GGCUAGAACUAGUGGAUCCCCCGGCGCCCGGCGGCUCGAGCCCGGGUAAGUGUACAUAGUCUGCAUGCCGCCGGGCGCCAUGCCUGCAGGUCGACUCUAGAAAACAUG”, the binding signal in experiment [1] is 2.28 log2 enrichment (interaction score).
Take “GGCUAGAACUAGUGGAUCCCCCGGCGCCCGGCGGCUCGAGCCCGGGUAAGUGUAAAUCGUCUGCAUGCCGCCGGGCGCCAUGCCUGCAGGUCGACUCUAGAAAACAUG”: the binding signal in experiment [9] is 4.37 log2 enrichment (interaction score).
Regarding “GGCUAGAACUAGUGGAUCCCCCGGCGCCCGGCGGCUCGAGCCCGGGUAAGUGUAAAUUGUCUGCAUGCCGCCGGGCGCCAUGCCUGCAGGUCGACUCUAGAAAACAUG”, the binding signal is 3.04 log2 enrichment (interaction score) in [9] and 3.68 log2 enrichment (interaction score) in experiment [10].
As to “GGCUAGAACUAGUGGAUCCCCCGGCGCCCGGCGGCUCGAGCCCGGGUAAGCGUAAAUAGUCUGCAUGCCGCCGGGCGCCAUGCCUGCAGGUCGACUCUAGAAAACAUG”, the binding signal was 2.97 log2 enrichment (interaction score) in experiment [6] and 4.19 log2 enrichment (interaction score) in experiment [7].
